Measurements taken from PubChem BioAssay (NCATS).
Inconclusive results are not listed. Activity calls are given as the source filed them. Unless noted, calls follow the shape of the dose curve; as a rule, active = well fitted curve in the direction sought with a large enough effect; inconclusive = small, poorly fitted or top-dose-only effect, or another doubt; inactive = no such curve, though single readings can be large; an effect the other way counts as inactive or inconclusive.

Key:
[1] = qHTS to identify inhibitors of the type 1 interferon - major histocompatibility complex class I in skeletal muscle: primary screen against the NCATS Pharmaceutical Collection (AID 1347407);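 also: luminescence of HiBiT knocked into endogenous HLA-B as interferon-induced MHC class I level; % is scaled to controls: 0 for no effect and ±100 for the full control effect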
Procedure, shortened: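 Luminescence from HiBiT-tagged endogenous HLA-B*08:01 served as the read-out of IFN-beta-induced MHC class I in CRISPR-engineered C25cl48 myoblasts. Cells received 4 ng/ml IFN-beta plus compound (high final 46 uM, […]) for 24 h.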

[2] = target: Protein phosphatase 1D (Homo sapiens) (UniProt O15297); test: RapidFire Mass Spectrometry qHTS Assay for Modulators of WT P53-Induced Phosphatase 1 (WIP1) (AID 1347424);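 also: amount of dephosphorylated VEPPL-S-QETFS peptide product formed by WIP1; series mostly up to about 63 µM; plate controls were DMSO wells for no effect and GSK830371 inhibitor control at 10 µM for full effect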
Chain of Protein phosphatase 1D (Homo sapiens) (O15297 whole entry, looked up): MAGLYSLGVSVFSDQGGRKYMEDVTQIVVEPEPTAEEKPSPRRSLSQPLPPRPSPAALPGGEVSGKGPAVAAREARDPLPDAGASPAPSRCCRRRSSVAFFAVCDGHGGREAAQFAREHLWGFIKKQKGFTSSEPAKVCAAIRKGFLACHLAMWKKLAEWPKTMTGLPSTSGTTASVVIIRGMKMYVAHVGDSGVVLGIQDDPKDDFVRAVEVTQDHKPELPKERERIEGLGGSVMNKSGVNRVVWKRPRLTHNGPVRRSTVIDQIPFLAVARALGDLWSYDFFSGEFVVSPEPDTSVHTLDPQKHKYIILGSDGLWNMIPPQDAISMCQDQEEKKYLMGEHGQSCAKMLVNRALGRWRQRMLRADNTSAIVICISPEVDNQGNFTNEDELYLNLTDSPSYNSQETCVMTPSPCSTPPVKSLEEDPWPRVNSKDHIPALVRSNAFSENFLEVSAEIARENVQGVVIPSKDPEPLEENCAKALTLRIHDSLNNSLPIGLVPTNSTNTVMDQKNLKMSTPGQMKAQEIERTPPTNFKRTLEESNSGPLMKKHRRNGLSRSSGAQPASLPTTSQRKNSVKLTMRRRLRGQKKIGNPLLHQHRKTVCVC
Procedure, shortened: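 RapidFire mass spectrometry measured dephosphorylated peptide after 5 min room-temperature reaction of 2 uM VEPPL-pS-QETFS with 10 nM WIP1 (50 mM Tris-HCl pH 7.5, 30 mM MgCl2, 0.1 mM EGTA, BSA), following 1 hr compound preincubation; 1 uM isotope-labelled product standard.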

[3] = target: Protein phosphatase 1D (Homo sapiens) (UniProt O15297); test: Rhodamine-PBP qHTS Assay for Modulators of WT P53-Induced Phosphatase 1 (WIP1) (AID 1347425); also: % of control where 0% means no effect
Procedure, shortened: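 The read-out is the change in Rhodamine-PBP fluorescence (f1 - f0, ex 525/em 598 nm) as Pi is released, read each minute for 11 min. Final reaction: 5 nM WIP1, 10 uM phosphopeptide VEPPL-pS-QETFS, 10 uM Rh-PBP, 50 mM Tris-HCl pH 7.5, 30 mM MgCl2. Compound was preincubated with enzyme for 1 hour at room temperature.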

[4] = Primary qHTS for inhibitors of La Crosse Virus (LACV) - induced cell death in SH-SY5Y cells (AID 1508616);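 also: top concentration of the series differs between compounds; 0% = infected DMSO wells and 100% = uninfected DMSO wells; higher means more rescue of cells from virus-induced death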
Procedure, shortened: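 SH-SY5Y, 6000 cells/well; cpd via pin tool in DMSO; LACV 0.01 MOI; 6 d 37C 5% CO2; ATPLite, 5 min RT; luminescence normalized to ±virus DMSO controls.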

[5] = target: Calcium and integrin-binding protein 1 (Homo sapiens) (UniProt Q99828); test: Primary qHTS for Identification of Calcium Integrin Binding Protein 1 (CIB1) Competitor (AID 1508620);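 also: GST tagged CIB1 binding a fluorescein labelled alphaIIb integrin peptide tracer; top concentration of the series differs between compounds; % is scaled to controls: 0 for no effect and ±100 for the full control effect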
Chain of Calcium and integrin-binding protein 1 (Homo sapiens) (Q99828 whole entry, looked up): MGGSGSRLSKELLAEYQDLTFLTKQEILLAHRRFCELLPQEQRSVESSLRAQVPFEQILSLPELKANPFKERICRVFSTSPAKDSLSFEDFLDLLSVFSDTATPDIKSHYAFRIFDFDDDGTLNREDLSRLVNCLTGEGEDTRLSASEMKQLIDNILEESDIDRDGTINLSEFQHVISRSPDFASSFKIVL
Procedure, shortened: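 CIB1-GST (1 uM final) and compound incubated 15 min at room temperature before adding FITC-alphaIIb peptide tracer (100 nM final). Competition for binding read by fluorescence polarization (ex 480, em 540) after another 15 min at room temperature.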

[6] = A High-Content qHTS Against Drug Library for the Identification of Small Molecules that Inhibit DYT1 Early Onset Primary Dystonia-Associated Cell Pathology (AID 1645839; calls by dose curve; also: series mostly up to about 46 µM)
Procedure, shortened: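 High-content imaging quantified EGFP-TorsinA mislocalization in HEK293-derived cells inducibly expressing DYT1 mutant torsinA, after 48 h exposure to compound given together with tetracycline induction. Cell count served as a toxicity channel alongside %pathology.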

[7] = target: Cytochrome P450 2D6 (Homo sapiens) (UniProt P10635); test: Cytochrome P450 family 2 subfamily D member 6 (CYP2D6) small molecule antagonists: luciferase biochemical (cell-free) qHTS assay (AID 1645840; active = well fitted curve in the direction sought with a large enough effect in the repeat runs; an effect the other way counts as inactive or inconclusive; also: nearly all actives have a fitted effect of over 55% in size; also: potency is read from the fitted curve at half-maximal effect; as to activity change, negative = inhibition: series mostly up to about 57 µM; % is scaled to controls: 0 for no effect and ±100 for the full control effect)
Chain of Cytochrome P450 2D6 (Homo sapiens) (P10635 whole entry, looked up): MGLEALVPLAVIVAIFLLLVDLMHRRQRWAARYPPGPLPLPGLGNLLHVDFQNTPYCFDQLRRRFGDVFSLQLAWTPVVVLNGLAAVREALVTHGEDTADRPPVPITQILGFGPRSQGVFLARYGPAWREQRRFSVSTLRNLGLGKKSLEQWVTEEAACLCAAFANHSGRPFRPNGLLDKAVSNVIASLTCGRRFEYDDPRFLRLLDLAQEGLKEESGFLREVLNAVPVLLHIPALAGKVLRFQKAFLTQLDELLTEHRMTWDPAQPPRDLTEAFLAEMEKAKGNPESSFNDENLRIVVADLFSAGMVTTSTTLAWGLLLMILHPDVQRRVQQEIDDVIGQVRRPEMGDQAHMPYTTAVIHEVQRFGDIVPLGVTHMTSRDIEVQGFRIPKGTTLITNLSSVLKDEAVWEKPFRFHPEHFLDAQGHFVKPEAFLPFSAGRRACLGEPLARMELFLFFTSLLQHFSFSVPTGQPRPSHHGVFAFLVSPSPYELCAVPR
Procedure, shortened: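 P450-Glo CYP2D6 system: proluciferin substrate converted by enzyme to luciferin, read by luminescence proportional to activity. Enzyme-substrate mix with compound 10 min at room temperature, then NADPH regeneration 1 h before detection reagent.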

[8] = Primary qHTS for small molecule stabilizers of the endoplasmic reticulum resident proteome: Secreted ER Calcium Modulated Protein (SERCaMP) assay (AID 1508630); also: % is scaled to controls: 0 for no effect and ±100 for the full control effect
Procedure, shortened: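 The SH-SY5Y reporter protocol was run at 3 concentrations up to 38.3 uM (primary) or 11 concentrations (follow-up): 16 h compound, 100 nM thapsigargin for 4 h, then extracellular luciferase luminescence.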

CCOC(CN1CCN(CC(C)C(=O)c2ccccc2)CC1)c1ccccc1 (stereo not drawn)
active: Potency [7] 0.0952 µM
inactive: Potency [1] | outcome [2] | outcome [3] | outcome [4] | outcome [5] | Potency [6]

CCCCN1CCCC[C@H]1C(=O)Nc1c(C)cccc1C
active: Potency [7] 0.275 µM
inactive: Potency [1] | outcome [2] | outcome [3] | outcome [4] | outcome [5] | Potency [6]

COc1cc(C(=O)N2CCOCC2)cc(OC)c1OC
inactive: Potency [1] | outcome [2] | outcome [3] | outcome [4] | outcome [5] | Potency [6] | Potency [7]

O=C(O)COc1nn(Cc2ccccc2)c2ccccc12
inactive: Potency [1] | outcome [2] | outcome [3] | outcome [4] | outcome [5] | Potency [6] | Potency [7]

C[C@H]1O[C@H](O[C@H]2[C@H](O)[C@@H](O)[C@@H](O[C@H]3[C@H](O)[C@@H](O)[C@H](O)O[C@@H]3CO)O[C@@H]2CO)[C@H](O)[C@@H](O)[C@@H]1N[C@H]1C=C(CO)[C@@H](O)[C@H](O)[C@H]1O
inactive: Potency [1] | outcome [2] | outcome [3] | outcome [4] | outcome [5] | Potency [6] | Potency [7]

O=C1OC(OC(=O)c2cccnc2Nc2cccc(C(F)(F)F)c2)c2ccccc21 (stereo not drawn)
inactive: Potency [1] | outcome [2] | outcome [3] | outcome [4] | outcome [5] | Potency [6] | Potency [7]

CN(C)CCCO[C@@H]1[C@H]2OC(C)(C)O[C@H]2O[C@@H]1C(O)CO (stereo partly drawn)
inactive: Potency [1] | outcome [2] | outcome [3] | outcome [4] | outcome [5] | Potency [6] | Potency [7]

c1ccc2c(CC3=NCCN3)cccc2c1
active: Potency [7] 15.5 µM
inactive: Potency [1] | outcome [2] | outcome [3] | outcome [4] | outcome [5] | Potency [6]

COc1ccccc1O
inactive: Potency [1] | outcome [2] | outcome [3] | outcome [4] | outcome [5] | Potency [6] | Potency [7]

COc1ccc2cc1Oc1cc3c(cc1OC)CC[N+](C)(C)[C@H]3Cc1ccc(cc1)Oc1c(OC)c(OC)cc3c1[C@@H](C2)[N+](C)(C)CC3
inactive: Potency [1] | outcome [2] | outcome [3] | outcome [4] | outcome [5] | Potency [6] | Potency [7]

NCC(=O)CCC(=O)O
inactive: Potency [1] | outcome [2] | outcome [3] | outcome [4] | outcome [5] | Potency [6] | Potency [7]

CC(O)COc1ccccc1 (stereo not drawn)
inactive: Potency [1] | outcome [2] | outcome [3] | outcome [4] | outcome [5] | Potency [6] | Potency [7]

O=C(Oc1ccccc1C(=O)O)c1ccccc1O
inactive: Potency [1] | outcome [2] | outcome [3] | outcome [4] | outcome [5] | Potency [6] | Potency [7]

CCOC(=O)[C@H](CCc1ccccc1)N[C@@H](C)C(=O)N1C(=O)N(C)C[C@H]1C(=O)O
inactive: Potency [1] | outcome [2] | outcome [3] | outcome [4] | outcome [5] | Potency [6] | Potency [7]

CC1(C)[C@@H]2CC[C@@]1(C)C(=O)C2
inactive: Potency [1] | outcome [2] | outcome [4] | outcome [5] | Potency [8] | Potency [6] | Potency [7]

O=C(CCCN1CCN(c2ccccn2)CC1)c1ccc(F)cc1
inactive: Potency [1] | outcome [2] | outcome [4] | outcome [5] | Potency [8] | Potency [6]
active: Potency [7] 15.5 µM

O=C1Nc2ccc(Cl)cc2[C@@](C#CC2CC2)(C(F)(F)F)O1
inactive: Potency [1] | outcome [2] | outcome [3] | outcome [4] | outcome [5]
active: Potency [7] 27.5 µM

CC[C@@]1(c2ccccc2)NC(=O)N(C)C1=O
inactive: Potency [1] | outcome [2] | outcome [3] | outcome [4] | outcome [5] | Potency [6] | Potency [7]

C[C@@H]1CC[C@@]2(OC1)O[C@H]1C[C@H]3[C@@H]4CC[C@H]5C[C@@H](O)CC[C@]5(C)[C@H]4CC(=O)[C@]3(C)[C@H]1[C@@H]2C
inactive: activity change, negative = inhibition [1] -0.255% [at 3.83 µM] | activity change, negative = inhibition [2] 12.5% [at 6.17 µM] | activity change, negative = inhibition [3] 1.62% [at 4.81 µM] | activity change, negative = inhibition [5] -1.41% [at 12.4 µM] | activity change, negative = inhibition [8] -13.5% [at 3.88 µM] | % pathology change, negative = correction [6] -10% [at 4.63 µM] | activity change, negative = inhibition [7] 8.49% [at 4.83 µM]

O=C(O)c1ccccc1-c1ccc(C(F)(F)F)cc1
inactive: Potency [1] | outcome [2] | outcome [3] | outcome [5] | Potency [8] | Potency [6] | Potency [7]

O=C(O)c1ccccn1
inactive: Potency [1] | outcome [2] | outcome [3] | outcome [4] | Potency [6]

NS(=O)(=O)c1cc2c(cc1C(F)(F)F)NC(Cc1ccccc1)NS2(=O)=O (stereo not drawn)
inactive: Potency [1] | outcome [2] | outcome [4] | outcome [5] | Potency [8] | Potency [6] | Potency [7]

NS(=O)(=O)c1cc2c(cc1Cl)NC(CSCc1ccccc1)=NS2(=O)=O
active: Potency [7] 13.8 µM
inactive: Potency [1] | outcome [2] | outcome [3] | outcome [4] | outcome [5] | Potency [6]

CCCCCCCCCCCCOS(=O)(=O)O
inactive: Potency [1] | outcome [2] | outcome [3] | outcome [4] | Potency [6]
